The list is not random: actives were taken first. Their share in the collection is about 4.8%.
hcDAF12 agonist – activates DAF-12 receptor from parasite H. contortus; HEK293 hcDAF-12 lit1-tk-luc reporter, luminescence; 0% DMSO, 100% Δ7-dafachronic acid; activation, % at 6.8 µM; hit rate 1.4% among 370,000;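 active = activation above the mean of all tested compounds plus 3 SD, cut at about 5.5% in these data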;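 note: 100% = response to 3 µM Δ7-dafachronic acid high control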
hgDAF12 agonist – agonists of H. glycines DAF-12 nuclear receptor; HEK293 GAL4-hgDAF12 UAS-luciferase reporter, agonist luminescence; normalized to butyrate control; activation, % at 6.8 µM; hit rate 1.8% among 370,000;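 active = activation above a cutoff set at the mean of all screened compounds plus 3 SD, cut at about 10% in these data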;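 note: 0% = DMSO wells and 100% = sodium butyrate wells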
DAX1 inh-1 – inhibitors of DAX1 repression of SF-1 activated StAR promoter | hit rate 1.1% among 370,000 | HEK293T StAR-luciferase reporter, SF-1/DAX-1 repression relief | inhibition, % at 6.8 µM | AID 652010;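 active = inhibition above the mean over all tested compounds plus 3 SD, cut at about 3.6% in these data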;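 note: 0% = DAX-1 cells with DMSO and 100% = cells lacking DAX-1 with DMSO; higher inhibition means more luminescence from relief of DAX-1 repression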
ssDAF-12 act – activators of S. stercoralis DAF-12 nuclear receptor | HEK293 ssDAF-12/GRIP1 lit1-tk-luc reporter, luminescence; % of 3 µM dafachronic acid response | activation, % at 6.8 µM | hit rate 1% among 370,000 | AID 652126;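 active = activation above the mean over all tested compounds plus 3 SD, cut at about 0.9% in these data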;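 note: 0% = DMSO-only wells and 100% = 3 µM delta7-dafachronic acid wells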
DAX1 inh-2 – inhibits human nuclear receptor DAX1 | P51843 | HEK293 Gal4-DAX1 luciferase reporter, luminescence | inhibition, % at 6.75 µM | hit rate 0.99% among 340,000;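 active = inhibition above the mean over all tested compounds plus 3 SD, cut at about 4.2% in these data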;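 note: 0% = DAX1-transfected cells with DMSO and 100% = empty-vector control cells with DMSO; inhibition shows as a rise in luminescence from relieved DAX1 repression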
Target sequence (P51843 207-470 limits assumed): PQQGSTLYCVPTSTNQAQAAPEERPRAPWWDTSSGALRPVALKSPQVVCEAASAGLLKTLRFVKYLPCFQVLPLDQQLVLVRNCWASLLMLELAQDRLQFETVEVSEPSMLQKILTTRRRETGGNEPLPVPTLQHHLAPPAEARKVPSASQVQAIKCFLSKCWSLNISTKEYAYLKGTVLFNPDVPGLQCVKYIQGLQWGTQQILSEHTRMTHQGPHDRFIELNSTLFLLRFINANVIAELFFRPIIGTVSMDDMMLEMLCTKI
SMARCA2 activ – increases SMARCA2 function in MMTV reporter cells; MG213 cells, MMTV-luciferase reporter, dexamethasone, overnight; activation, % at 9.1 µM; hit rate 1% among 370,000; AID 652017; in the data active = activation above about 7.8%;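 note: 0% = vehicle wells and 100% = reference activator wells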
Starred values were filed as active, the others as inactive.

Clc1ccc(-n2nnnc2SCc2cn3ccccc3n2)cc1 was read as hcDAF12 agonist -0.9, hgDAF12 agonist 3.8, DAX1 inh-1 -0.5, ssDAF-12 act -1.4, DAX1 inh-2 -0.7 and SMARCA2 activ 0.6.
For NC(Cc1ccc(Cl)cc1)c1csc(Nc2ccc(S(N)(=O)=O)cc2)n1 (centres undefined) the results were hcDAF12 agonist 0.3, hgDAF12 agonist -1.2, DAX1 inh-1 4.3*, ssDAF-12 act -0.6 and SMARCA2 activ -6.5.
CC(NC(=O)OCc1ccccc1)c1ccccc1 (centres undefined) was read as hcDAF12 agonist -1.2, hgDAF12 agonist 0.9, DAX1 inh-1 -0.1, ssDAF-12 act -1.4, DAX1 inh-2 -0.8 and SMARCA2 activ -3.1.
For O=C(O)C1=C(C(=O)Nc2ccc(F)c(Cl)c2)CCCC1 the results were hcDAF12 agonist 0.3, hgDAF12 agonist -0.5, DAX1 inh-1 1.0, ssDAF-12 act -0.2, DAX1 inh-2 0.6 and SMARCA2 activ -0.5.
For Cc1csc(NC(=O)CCC(=O)N(CC(=O)NC2CCCC2)c2ccccc2)n1 the results were hcDAF12 agonist 1.5, hgDAF12 agonist -2.2, DAX1 inh-1 0.2, ssDAF-12 act -1.3, DAX1 inh-2 -2.4 and SMARCA2 activ 1.2.
`O=C(NCCCN1CCCC1=O)c1cc(-c2ccc3c(c2)OCO3)nc2ccccc12` gave hcDAF12 agonist 1.6, hgDAF12 agonist -3.1, DAX1 inh-1 -0.4, ssDAF-12 act 1.0*, DAX1 inh-2 -0.3 and SMARCA2 activ -0.8.
For COc1ccc(NC2=Nc3ccccc3CC2)cc1 the results were hcDAF12 agonist 2.8, hgDAF12 agonist 10.6*, DAX1 inh-1 3.1, ssDAF-12 act -0.2, DAX1 inh-2 2.2 and SMARCA2 activ 5.7.
Screening CC(=O)N1c2ccccc2Oc2cc3ccccc3cc21 returned hcDAF12 agonist 5.7*, hgDAF12 agonist 5.8, DAX1 inh-1 0.7, ssDAF-12 act -0.4, DAX1 inh-2 2.1 and SMARCA2 activ 2.4.
`NS(=O)(=O)c1ccc(NN=C2CCCCC2)c([N+](=O)[O-])c1` gave hcDAF12 agonist -1.9, hgDAF12 agonist -1.5, DAX1 inh-1 -0.3, ssDAF-12 act -1.8, DAX1 inh-2 -1.4 and SMARCA2 activ 7.8*.
COc1ccc(NC(=O)c2ccccc2NC(=O)CSc2ccc(C)cc2)cc1 was read as hcDAF12 agonist 5.9*, hgDAF12 agonist 3.3, DAX1 inh-1 0.8, ssDAF-12 act -0.6, DAX1 inh-2 0.7 and SMARCA2 activ 1.2.
COc1ccccc1NC(=O)C1=C(C)N(c2ccccc2)C(=S)NC1c1cccc(C(F)(F)F)c1 (centres undefined) was read as hcDAF12 agonist -0.3, hgDAF12 agonist 0.6, DAX1 inh-1 -1.0, ssDAF-12 act -1.4, DAX1 inh-2 -1.1 and SMARCA2 activ -4.8.
`CCN(CC)CCNC(=O)/C(=C/c1cn(C)c2ccccc12)NC(=O)c1ccc(OC)c(OC)c1` gave hcDAF12 agonist 1.1, hgDAF12 agonist 2.0, DAX1 inh-1 -0.2, ssDAF-12 act -0.1, DAX1 inh-2 5.2* and SMARCA2 activ -2.7.
O=C(NCCN1CCCCC1)Nc1cccc(F)c1 was read as hcDAF12 agonist 4.4, hgDAF12 agonist 0.0, DAX1 inh-1 0.3, ssDAF-12 act -0.4, DAX1 inh-2 -0.2 and SMARCA2 activ 3.6.
For CCOc1cc(C(=O)NCCOC)cc(OCC)c1OCC the results were hcDAF12 agonist 2.1, hgDAF12 agonist 1.6, DAX1 inh-1 -0.2, ssDAF-12 act 1.5*, DAX1 inh-2 0.2 and SMARCA2 activ 2.0.
`CCOc1ccc(Nc2n[nH]c(=S)s2)cc1` gave hcDAF12 agonist 2.8, hgDAF12 agonist 11.8*, DAX1 inh-1 3.5, ssDAF-12 act 0.1, DAX1 inh-2 1.0 and SMARCA2 activ 2.6.
O=c1cc(-c2ccsc2)oc2cc(-c3ccc4c(c3)OCO4)ccc12 was read as hcDAF12 agonist 0.6, hgDAF12 agonist -0.2, DAX1 inh-1 -0.5, ssDAF-12 act -1.5, DAX1 inh-2 4.7* and SMARCA2 activ -0.4.
COCc1nc(-c2ccc(-c3ccc(C)cc3)nc2OC)no1 was read as hcDAF12 agonist -1.9, hgDAF12 agonist 4.8, DAX1 inh-1 -0.3, ssDAF-12 act -1.0, DAX1 inh-2 0.4 and SMARCA2 activ 1.5.
`COc1ccccc1Cc1c(-c2ccc(C#N)cc2)nc2ccc(Br)cn12` gave hcDAF12 agonist 6.0*, hgDAF12 agonist 4.1, DAX1 inh-1 0.4, ssDAF-12 act -0.9 and SMARCA2 activ 0.9.
For CCCC(=O)N1CCC1(C)C(=O)Nc1ccccc1-c1ccccc1 (centres undefined) the results were hcDAF12 agonist -0.8, hgDAF12 agonist 2.0, DAX1 inh-1 -1.1, ssDAF-12 act -0.7 and SMARCA2 activ 1.7.
For Cc1nn(C)c(C)c1/C=N/NC(=O)CCn1cc([N+](=O)[O-])cn1 the results were hcDAF12 agonist -0.5, hgDAF12 agonist 1.0, DAX1 inh-1 0.8, ssDAF-12 act -1.1, DAX1 inh-2 -0.2 and SMARCA2 activ 3.0.
CCc1c(C(=O)Nc2cc(C)ccc2OC)[nH]c(C)c1C(C)=O was read as hcDAF12 agonist 5.6*, hgDAF12 agonist 0.7, DAX1 inh-1 -0.6, ssDAF-12 act 0.0, DAX1 inh-2 0.4 and SMARCA2 activ -1.0.
Screening Cn1c(=O)[nH]c(=O)c2c1nc(Br)n2CCC(=O)c1ccccc1 returned hcDAF12 agonist 0.3, hgDAF12 agonist -1.4, DAX1 inh-1 0.0, ssDAF-12 act -0.6, DAX1 inh-2 0.0 and SMARCA2 activ -1.8.
c1ccc(-c2nc(-c3ccncc3)no2)cc1 was read as hcDAF12 agonist 1.8, hgDAF12 agonist 7.6, DAX1 inh-1 0.5, ssDAF-12 act -0.8, DAX1 inh-2 3.2 and SMARCA2 activ 7.2.
For CC1CCCC(C)N1CC(O)COCc1ccccc1 (centres undefined) the results were hcDAF12 agonist -1.0, hgDAF12 agonist -1.2, DAX1 inh-1 0.3, ssDAF-12 act -1.0, DAX1 inh-2 -1.0 and SMARCA2 activ -4.3.
For O=C(O)c1ccc(CS(=O)(=O)Cc2ccccc2F)o1 the results were hcDAF12 agonist -1.5, hgDAF12 agonist 0.0, DAX1 inh-1 -0.1, ssDAF-12 act -1.2, DAX1 inh-2 1.6 and SMARCA2 activ -3.5.
For COc1ccc(CNc2nc(-c3ccccc3)nn2C(=O)c2cccs2)cc1 the results were hcDAF12 agonist -0.2, hgDAF12 agonist -1.0, DAX1 inh-1 0.2, ssDAF-12 act -1.5, DAX1 inh-2 0.6 and SMARCA2 activ -2.1.
For COc1ccc(-c2c(C)nc3c(-c4ccc(F)cc4)cnn3c2N)cc1 the results were hcDAF12 agonist 0.0, hgDAF12 agonist 7.0, DAX1 inh-1 0.4, ssDAF-12 act 0.2, DAX1 inh-2 5.2* and SMARCA2 activ 2.2.

Screening results: PubChem, The Scripps Research Institute Molecular Screening Center
